Reference: PubChem BioAssay (NCATS)
Where “and” joins values, the source holds several entries; their conditions need not be identical. Identical values can stand only once. Records with an inconclusive call do not appear. Calls of active or inactive are those of the source. Unless noted, calls follow the shape of the dose curve; as a rule, active = well fitted curve in the direction sought with a large enough effect; inconclusive = small, poorly fitted or top-dose-only effect, or another doubt; inactive = no such curve, though single readings can be large; an effect the other way counts as inactive or inconclusive.

Key:
[1] = NFAT Signaling Pathway (AID 444; active = well fitted curve in either direction with a large enough effect, not every such curve was filed as active;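 also: carbachol stimulus at about its EC50 of 1 µM final; % is scaled to controls: 0 for no effect and ±100 for the full control effect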); details: Jurkat NFAT-bla M1, carbachol, beta-lactamase ratio, 5 h; at 17.2 µM (top of the series)
In short: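 Jurkat cells with NFAT-driven β-lactamase reporter and co-expressed M1 receptor, stimulated with carbachol (final 1 uM, ~EC50), compound titration, 5 h at 37 °C. CCF4 loaded 1 h at RT; 460/530 nm ratio gave %activity and AC50.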

[2] = Stat Signaling Pathway (AID 446; active = well fitted curve in either direction with a large enough effect, not every such curve was filed as active;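 also: ME-180 cervical cancer cells given 40 pM IL-6 alongside compound; SIE-controlled beta-lactamase reporter measured as 460/530 nm FRET emission ratio; % is scaled to controls: 0 for no effect and ±100 for the full control effect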)
In short: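 Screening format detects activators and inhibitors alike: ME-180 SIE-bla cells stimulated at 40 pM IL-6 for 5 hrs with compound, then dual-emission beta-lactamase read at 405 nm excitation.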

[3] = target: Glucocorticoid receptor (Homo sapiens) (UniProt P04150); assay: GR-GFP Redistribution (AID 450;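 active = compounds whose dose series gives a full or clear partial fitted curve of increased nuclear translocation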; also: potency is read from the fitted curve at half-maximal effect); details: U2OS GR-GFP nuclear translocation, laser cytometry, 2 h
[4] = target: Glucocorticoid receptor (Homo sapiens) (UniProt P04150); assay: GR-EFC Redistribution (AID 451; calls by dose curve; also: potency is read from the fitted curve at half-maximal effect); details: CHO-K1 GR-EFC translocation, beta-gal luminescence, 2 h
In short: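 CHO-K1 cells expressing nuclear EA and GR-ED fragments of b-gal; compounds titrated up to 46 uM final, 2 h at 37 C. GR nuclear translocation read as complemented b-gal luminescence after 1 h RT detection.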

[5] = target: Mitogen-activated protein kinase 10 (Mus musculus) (UniProt Q61831); assay: JNK3 AlphaScreen Assay (AID 530; active = well fitted curve in either direction with a large enough effect, not every such curve was filed as active;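 also: kinase came from lysate of stimulated human HepG2 cells; signal reports phosphorylation of biotinylated GST-cJun 1-79 at Ser73 with 10 µM ATP; % is scaled to controls: 0 for no effect and ±100 for the full control effect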)
In short: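 Pre-activated (IL-1β/TNFα) JNK3 in HepG2 lysates phosphorylates biotin-GST-cJun(1-79), 10 uM ATP; anti-phospho-cJun(Ser73) AlphaScreen read at room temperature, pH 7.6 Tris buffer. Compounds pre-incubated 15 min as titrations.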

[6] = target: 3',5'-cyclic-AMP phosphodiesterase 4B (Homo sapiens) (UniProt Q07343); assay: qHTS Assay for Inhibitors of PDE-IV (AID 607; active = well fitted activation curve with a large enough effect in the main read-out, with a control signal flat, not every such curve was filed as active; also: % of control where 0% means no effect)
In short: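 The readout is membrane depolarisation from a cAMP-sensing CNG channel, detected with a potential dye at ex 535/em 590. Cells were HEK293-derived (endogenous PDE-IV) at 1000 cells/well, titrated up to 22.9 uM final.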

[7] = target: Cytochrome P450 2C9 (Homo sapiens) (UniProt P11712); assay: qHTS Assay for Inhibitors and Substrates of Cytochrome P450 2C9 (AID 883); also: % is scaled to controls: 0 for no effect and ±100 for the full control effect; nearly all actives have a fitted effect of over 60% in size
In short: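 Signal: luciferase luminescence reporting luciferin produced by CYP2C9. Conditions: 10nM enzyme, Luciferin-H 100uM at KM, 25mM KPO4, 37C, 60 min NADPH-driven reaction. Reference: 57uM sulphaphenazole as 100% inhibition.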

[8] = target: Cytochrome P450 3A4 (Homo sapiens) (UniProt P08684); assay: qHTS Assay for Inhibitors and Substrates of Cytochrome P450 3A4 (AID 884); also: potency is read from the fitted curve at half-maximal effect; nearly all actives have a fitted effect of over 50% in size
In short: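 20 nM human CYP3A4 with 25 uM Luciferin-PPXE (at KM) in 200 mM KPO4, preincubated 10 min with compound; NADPH regeneration started a 60 min RT reaction. Luciferin detected by luminescence, normalized to 57 uM ketoconazole as full inhibition.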

[9] = target: Cytochrome P450 3A4 (Homo sapiens) (UniProt P08684); assay: qHTS Assay for Activators of Cytochrome P450 3A4 (AID 885); also: nearly all actives have a fitted effect of over 65% in size
In short: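 Steps: enzyme/substrate mix dispensed; compound added, 10 min RT; NADPH regeneration solution added, 60 min RT; luciferin detection buffer stops reaction; 20 min later luminescence measured.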

[10] = target: Cytochrome P450 2D6 (Homo sapiens) (UniProt P10635); assay: qHTS Assay for Inhibitors and Substrates of Cytochrome P450 2D6 (AID 891); also: potency is read from the fitted curve at half-maximal effect; nearly all actives have a fitted effect of over 60% in size
In short: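 Human CYP2D6 (5 nM) with 30 uM Luciferin-ME EGE (at Km) in 100 mM KPO4, compound preincubated 10 min, then NADPH regeneration system for 60 min at room temperature. Luciferin read by luminescence; normalized to 1.43 uM quinidine.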

[11] = qHTS Assay for Lipid Storage Modulators (AID 1519; calls by dose curve); details: Drosophila S3 cells, BODIPY lipid droplet/cell ratio, laser cytometry, cells loaded with oleic acid
In short: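 Cells seeded at 5,000 per well were treated with compounds over a concentration series and loaded with oleic acid (400 uM, as added). Lipid droplet fluorescence (488 nm excitation, 500-530 nm channel) was read by laser-scanning cytometry and normalized to 20 uM Triacsin C.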

[12] = target: DNA dC->dU-editing enzyme APOBEC-3G (Homo sapiens) (UniProt Q9HC16); assay: qHTS for inhibitors of Vif-A3G interactions: Validation (AID 588379); also: 0% is about no effect
In short: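 HeLa cells stably expressing Vif and A3G-eYFP, 700 cells/well, incubated overnight at 37 deg C, then exposed to compound overnight at 37 deg C. Inhibition of Vif-mediated degradation read as increased yellow fluorescence (Ex 488/Em 500-530) by laser-scanning cytometry.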

[13] = test system: Zika virus NS2B-NS3 protease (linked construct); assay: Primary screen NINDS Rhodamine qHTS for Zika virus inhibitors (AID 1347160); also: % is scaled to controls: 0 for no effect and ±100 for the full control effect; nearly all actives have a fitted effect of over 55% in size
In short: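 Kinetic fluorescence (Ex 480 nm, Em 540 nm) over 15 min with 1.5 microM Rhodamine110 peptide and 25 nM linked protease.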

[14] = OV-KATE Cancer Cell Toxicity qHTS against the NCATS CANVASS Library (AID 1347345); also: % is scaled to controls: 0 for no effect and ±100 for the full control effect
In short: (§1)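 Following a 4 h pre-incubation of 1000 seeded cells, compounds were pinned in an 11-pnt dilution series and left for 72 h; viability then came from CellTiter-Glo.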

[15] = HPAF-II Cancer Cell Toxicity qHTS against the NCATS CANVASS Library (AID 1347346); also: % is scaled to controls: 0 for no effect and ±100 for the full control effect; nearly all actives have a fitted effect of over 55% in size
In short: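 HPAF-II cells at 1000 cells/well were treated with an 11-point concentration series for 72 hours at 37 degrees C. Viability read by CellTiter-Glo luminescence.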

[16] = OV-SAHO Cancer Cell Toxicity qHTS against the NCATS CANVASS Library (AID 1347348); also: % is scaled to controls: 0 for no effect and ±100 for the full control effect; nearly all actives have a fitted effect of over 55% in size
In short: as §1

[17] = SW1088 Cancer Cell Toxicity qHTS against the NCATS CANVASS Library (AID 1347350); also: nearly all actives have a fitted effect of over 75% in size
In short: as §1

[18] = U-118MG Cancer Cell Toxicity qHTS against the NCATS CANVASS Library (AID 1347351); also: % is scaled to controls: 0 for no effect and ±100 for the full control effect
In short: as §1

[19] = A2780 Cisplatin Sensitive Ovarian Cancer Cell Toxicity qHTS against the NCATS CANVASS Library (AID 1347353); also: nearly all actives have a fitted effect of over 60% in size
In short: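 A2780 cells, 750/well, settled 4 h at 37 °C, then treated with an 11-point compound series for 72 h. Viability was read as ATPLite luminescence after 10 min at room temperature, with bortezomib as control.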

[20] = HPAF-II 24hr Apoptosis Induction qHTS against the NCATS CANVASS Library (AID 1347356); also: 0% is about no effect
In short: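 HPAF-II cells (500/well) exposed to compounds in 11-point series for 24 h at 37 degrees C; caspase-3/7 activity read by Caspase-Glo luminescence after 15 min at room temperature. Doxorubicin titration as control.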

[21] = HEK293 18hr Apoptosis Induction qHTS against the NCATS CANVASS Library (AID 1347357); also: 0% is about no effect
In short: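 Caspase-3/7 luminescence (DEVD substrate, Caspase-Glo) after 18 h compound exposure of HEK293 cells, 500 cells/well; 11-point series; doxorubicin titration as control.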

[22] = HPAF-II 12hr Apoptosis Induction qHTS against the NCATS CANVASS Library (AID 1347358); also: 0% is about no effect
In short: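 HPAF-II cells, 500/well in DMEM + 10% FBS, exposed 12 hours at 37 degrees C to compound (11-point). Caspase-Glo 3/7 added for 15 min at room temperature; luminescence reflects caspase-3/7 activity.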

[23] = HEK293 24hr Apoptosis Induction qHTS against the NCATS CANVASS Library (AID 1347359); also: 0% is about no effect
In short: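 HEK293 cells, 500 per well, exposed to an 11-point compound series for 24 hours at 37 degrees C. Caspase 3/7 activity read by Caspase-Glo luminescence (DEVD substrate) after 15 min at room temperature.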

Sequence of Cytochrome P450 3A4 (Homo sapiens) (P08684 whole entry, looked up): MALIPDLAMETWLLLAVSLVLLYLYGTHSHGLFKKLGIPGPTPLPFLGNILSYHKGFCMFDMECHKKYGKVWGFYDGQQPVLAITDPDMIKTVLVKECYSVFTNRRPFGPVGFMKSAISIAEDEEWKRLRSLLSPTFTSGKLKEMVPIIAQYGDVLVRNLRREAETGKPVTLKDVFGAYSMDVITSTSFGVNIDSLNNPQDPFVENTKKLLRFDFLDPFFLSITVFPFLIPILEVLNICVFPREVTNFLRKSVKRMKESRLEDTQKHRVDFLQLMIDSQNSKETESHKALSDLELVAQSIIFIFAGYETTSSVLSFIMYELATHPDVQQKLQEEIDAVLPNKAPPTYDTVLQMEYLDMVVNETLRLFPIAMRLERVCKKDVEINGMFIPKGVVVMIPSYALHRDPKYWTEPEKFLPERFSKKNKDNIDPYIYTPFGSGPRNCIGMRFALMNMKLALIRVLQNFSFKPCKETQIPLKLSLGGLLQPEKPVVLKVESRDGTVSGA
Sequence of Glucocorticoid receptor (Homo sapiens) (P04150 whole entry, looked up, the tested form may be a part): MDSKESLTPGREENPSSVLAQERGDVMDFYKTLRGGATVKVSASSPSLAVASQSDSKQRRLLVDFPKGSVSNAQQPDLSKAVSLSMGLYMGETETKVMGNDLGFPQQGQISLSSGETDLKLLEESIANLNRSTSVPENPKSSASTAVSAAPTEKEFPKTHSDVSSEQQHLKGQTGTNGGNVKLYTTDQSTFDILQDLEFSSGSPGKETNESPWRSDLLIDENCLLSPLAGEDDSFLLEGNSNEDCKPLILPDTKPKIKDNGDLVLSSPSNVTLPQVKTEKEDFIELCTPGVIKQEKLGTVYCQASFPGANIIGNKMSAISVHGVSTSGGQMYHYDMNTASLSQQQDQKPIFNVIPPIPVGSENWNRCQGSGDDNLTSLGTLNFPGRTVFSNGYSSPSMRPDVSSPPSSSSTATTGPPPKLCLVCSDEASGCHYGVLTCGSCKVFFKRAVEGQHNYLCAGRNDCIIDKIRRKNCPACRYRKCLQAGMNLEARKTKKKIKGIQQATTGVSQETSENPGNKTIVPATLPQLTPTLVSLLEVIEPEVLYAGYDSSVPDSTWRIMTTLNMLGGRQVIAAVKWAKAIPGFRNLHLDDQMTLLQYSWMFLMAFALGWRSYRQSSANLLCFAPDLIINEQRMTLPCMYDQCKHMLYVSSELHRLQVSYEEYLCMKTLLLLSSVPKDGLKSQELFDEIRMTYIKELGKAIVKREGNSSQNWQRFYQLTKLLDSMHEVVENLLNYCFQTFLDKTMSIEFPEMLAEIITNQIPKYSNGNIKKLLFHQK
Sequence of Cytochrome P450 2D6 (Homo sapiens) (P10635 whole entry, looked up): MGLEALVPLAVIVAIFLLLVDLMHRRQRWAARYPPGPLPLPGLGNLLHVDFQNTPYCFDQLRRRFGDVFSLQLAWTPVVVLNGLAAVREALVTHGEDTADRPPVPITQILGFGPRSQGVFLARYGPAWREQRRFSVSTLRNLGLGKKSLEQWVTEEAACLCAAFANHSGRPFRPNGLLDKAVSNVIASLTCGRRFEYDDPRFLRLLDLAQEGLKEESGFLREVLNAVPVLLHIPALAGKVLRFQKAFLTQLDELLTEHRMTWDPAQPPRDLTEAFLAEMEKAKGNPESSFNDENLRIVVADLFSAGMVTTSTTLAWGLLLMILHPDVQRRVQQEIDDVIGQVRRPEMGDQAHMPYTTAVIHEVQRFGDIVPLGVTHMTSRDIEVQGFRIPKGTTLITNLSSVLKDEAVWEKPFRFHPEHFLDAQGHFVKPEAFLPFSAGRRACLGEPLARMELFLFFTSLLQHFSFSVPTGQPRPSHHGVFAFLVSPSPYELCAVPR
Sequence of Cytochrome P450 2C9 (Homo sapiens) (P11712 whole entry, looked up): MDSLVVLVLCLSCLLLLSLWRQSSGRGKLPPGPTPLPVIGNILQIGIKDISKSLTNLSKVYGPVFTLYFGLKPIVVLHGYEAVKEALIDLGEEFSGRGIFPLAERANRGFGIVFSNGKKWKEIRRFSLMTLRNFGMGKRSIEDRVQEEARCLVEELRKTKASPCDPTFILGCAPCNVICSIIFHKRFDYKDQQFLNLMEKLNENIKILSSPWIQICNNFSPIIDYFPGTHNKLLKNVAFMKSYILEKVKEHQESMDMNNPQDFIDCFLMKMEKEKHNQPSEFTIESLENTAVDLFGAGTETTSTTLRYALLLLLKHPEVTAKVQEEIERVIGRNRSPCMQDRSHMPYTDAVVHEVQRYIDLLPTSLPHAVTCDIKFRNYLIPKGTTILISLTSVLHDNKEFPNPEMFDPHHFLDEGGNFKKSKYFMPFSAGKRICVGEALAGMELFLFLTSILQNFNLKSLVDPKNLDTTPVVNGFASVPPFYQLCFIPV
Sequence of 3',5'-cyclic-AMP phosphodiesterase 4B (Homo sapiens) (Q07343 whole entry, looked up): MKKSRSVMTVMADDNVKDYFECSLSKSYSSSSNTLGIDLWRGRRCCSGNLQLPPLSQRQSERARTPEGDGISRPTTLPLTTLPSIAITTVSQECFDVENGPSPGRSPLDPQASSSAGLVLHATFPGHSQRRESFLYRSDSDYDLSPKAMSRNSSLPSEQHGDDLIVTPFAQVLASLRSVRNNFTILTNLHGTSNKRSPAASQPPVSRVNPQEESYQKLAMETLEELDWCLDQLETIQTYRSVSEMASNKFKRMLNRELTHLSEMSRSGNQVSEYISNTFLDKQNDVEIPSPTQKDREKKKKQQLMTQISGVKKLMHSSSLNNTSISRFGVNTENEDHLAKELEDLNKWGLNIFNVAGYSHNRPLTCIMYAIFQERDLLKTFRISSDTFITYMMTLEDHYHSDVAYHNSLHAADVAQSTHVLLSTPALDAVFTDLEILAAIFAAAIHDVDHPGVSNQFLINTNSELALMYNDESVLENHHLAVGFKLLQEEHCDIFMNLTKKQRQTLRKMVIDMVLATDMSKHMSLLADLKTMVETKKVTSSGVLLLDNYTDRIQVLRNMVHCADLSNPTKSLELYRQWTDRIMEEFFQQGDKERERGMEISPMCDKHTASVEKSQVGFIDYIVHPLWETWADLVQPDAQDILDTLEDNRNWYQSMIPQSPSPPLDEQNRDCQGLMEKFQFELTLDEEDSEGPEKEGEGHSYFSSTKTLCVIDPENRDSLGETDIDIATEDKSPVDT
Sequence of DNA dC->dU-editing enzyme APOBEC-3G (Homo sapiens) (Q9HC16 whole entry, looked up): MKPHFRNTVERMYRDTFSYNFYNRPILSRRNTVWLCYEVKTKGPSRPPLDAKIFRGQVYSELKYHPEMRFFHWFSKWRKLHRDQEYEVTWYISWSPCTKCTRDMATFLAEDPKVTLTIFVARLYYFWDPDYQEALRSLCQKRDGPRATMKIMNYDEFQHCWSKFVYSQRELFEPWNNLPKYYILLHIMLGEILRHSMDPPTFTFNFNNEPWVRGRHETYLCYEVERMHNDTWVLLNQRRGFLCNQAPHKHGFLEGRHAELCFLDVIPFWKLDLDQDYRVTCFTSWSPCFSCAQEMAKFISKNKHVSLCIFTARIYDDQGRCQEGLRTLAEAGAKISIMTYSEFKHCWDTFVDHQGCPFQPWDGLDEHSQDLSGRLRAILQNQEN

CN(C)Cc1c[nH]c2ccccc12
inactive: activity change, negative = inhibition [1] 1.81% | outcome [2] | Potency [3] > 20.6 µM and > 46 µM | Potency [4] > 20.6 µM and > 46 µM | outcome [5] | Potency [6] | Potency [7] | Potency [9] | activity change, negative = inhibition ([11]; at 25.7 µM (top of the series)) -1.33% | Potency [12] | Potency [13] | Potency [14] | Potency [15] | Potency [16] | Potency [17] | Potency [18] | Potency [19] | outcome [20] | Potency [21] | outcome [22] | Potency [23]
-14%: max response ([11]; measured here: cell count channel max response) | max response ([11]; measured here: lipid channel max response)
active: Potency [8] 15.8 µM | Potency [10] 158 nM and 10 µM
